In PubChem BioAssay (NCATS) one finds Potency and activity change, negative = inhibition data, which are given here for 40 molecules.

Inconclusive results are not listed. Entries that show only a call come without a potency. The source made the active and inactive calls. Calls follow the shape of the dose curve; as a rule, active = well fitted inhibition curve with a large enough effect; inconclusive = small, poorly fitted or top-dose-only effect; inactive = flat fitted curve, though single readings scatter.

The test system of the experiment is Zika virus NS2B-NS3 protease. Description: Primary screen GU AMC qHTS for Zika virus inhibitors (AID 1347154). Also: nearly all actives have a fitted effect of over 70% in size. Conditions: Zika NS2B-NS3 unlinked protease, AMC fluorogenic substrate; series mostly up to 54.1 µM. A digest of the protocol:
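Unlinked Zika NS2B hydrophilic domain–NS3 protease complex at 25 nM in 10 mM Tris-HCl pH 8.0, 0.01% Tween 20, with an AMC peptide substrate. Fluorescence change (340/450 nm) over 15 min at room temperature, normalized to controls, fitted to 4-parameter Hill.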
Regarding `C[C@@]1(C2CCCC2)Cc2cc(OCC(=O)O)c(Cl)c(Cl)c2C1=O`, the Potency entry was “inactive”.
Regarding `O=c1ccn([C@@H]2O[C@H](COP(=O)(O)OP(=O)(O)O)[C@@H](O)[C@H]2O)c(=O)[nH]1`, the Potency entry is “inactive”.
With `Cn1c(=O)[nH]c2ncn(C)c2c1=O`, the Potency entry is “inactive”.
As to `NCCCNCCCCNCCCN`, the Potency result is “inactive”.
As to `O=C(O)c1cccnc1C(=O)O`, the Potency entry is “inactive”.
`CC(=O)N[C@@H](Cc1c[nH]c2ccccc12)C(=O)OCc1cc(C(F)(F)F)cc(C(F)(F)F)c1`: the Potency entry is “inactive”.
As to `O=C(O)C1=CCCN(CCON=C(c2ccccc2)c2ccccc2)C1`, the Potency entry was “inactive”.
Consider `NCCNS(=O)(=O)c1cccc2c(Cl)cccc12`, for which the Potency result is “inactive”.
Take `CCCN(CCc1ccccc1)C1CCc2c(O)cccc2C1` (stereo not given): the Potency result was “inactive”.
For the molecule `CCn1c(=O)[nH]c2cc(Cl)c(Cl)cc21`, the Potency entry was “inactive”.
The same measure, in the same setting: the result for `c1ccc(C(NCc2cccnc2)(c2ccccc2)c2ccccc2)cc1` reads “inactive”; that for `NCCCCN=C(N)N`, “inactive”.
For `NCCS(=O)O`, the Potency result was “inactive”.
Consider `Nc1ccc(CCNc2ncnc3c2ncn3C2OC(CO)C(O)C2O)cc1` (stereo not given), for which the Potency entry was “inactive”.
Consider `Nc1ncnc2c1ncn2C1CCCO1` (stereo not given), for which the Potency entry was “inactive”.
As to `COc1ccc(CCN(C)CCc2ccc(OC)c(OC)c2)cc1OC`, the Potency entry was “inactive”.
On the same count and under the same terms, in the case of `COc1ccc(NC(=O)c2ccc(-c3ccc(-c4noc(C)n4)cc3C)cc2)cc1N1CCN(C)CC1` it was “inactive”; in that of `NC(N)=NC(N)=Nc1ccccc1`, “inactive”; in that of `Cn1cc(C(=O)OCC2CCN(CCNS(C)(=O)=O)CC2)c2ccccc21`, “inactive”.
Consider `CN[C@H](CC(=O)O)C(=O)O`, for which the Potency entry was “inactive”.
As to `CCCn1c(=O)c2c(ncn2C)n(CCC)c1=O`, the Potency entry was “inactive”.
As to `CC(N)(C(=O)O)c1ccc(C(=O)O)cc1` (stereo not given), the Potency entry was “inactive”.
Consider `O=[N+]([O-])c1cccc2cn[nH]c12`, for which the Potency result is “inactive”.
Same read-out and setting: in the case of `N[C@H](C(=O)O)[C@H]1C[C@@H]1C(=O)O` it was “inactive”; in that of `N[C@H](C(=O)O)c1cc(O)cc(O)c1`, “inactive”.
For `C#CCn1c(=O)c2c(ncn2C)n(C)c1=O`, the Potency entry is “inactive”.
As for `CCCCCCCCCCCCCCCCCCOC[C@H](COP(=O)([O-])OCC[N+](C)(C)C)OC`, the activity change, negative = inhibition was 2.23% [at 6.83 µM] (inactive).
As to `CC[N+](CC)(CC)CC(=O)Nc1c(C)cccc1C`, the Potency entry is “inactive”.
As for `N#Cc1cc2nc(O)c(O)nc2cc1[N+](=O)[O-]`, the Potency entry was “inactive”.
Same read-out and setting: in the case of `CCCCCCCCCCC(C)(C)C(=O)Nc1c(OC)cc(OC)cc1OC` it was “inactive”.
Take `CCCCCCCCCCC/C=C\C(C)(C)/C=C\CCCC(=O)O`: the activity change, negative = inhibition is 13.4% [at 6.83 µM] (inactive).
`CC(C)(CO)Cc1cc(C(C)(C)C)c(O)c(C(C)(C)C)c1`: the Potency result is “inactive”.
As to `N[C@H](C(=O)O)[C@H](O)C(=O)O`, the Potency result is “inactive”.
On the same count and under the same terms, in the case of `NC/C=C\C(=O)O` it was “inactive”; in that of `CCN(CC)CCOC(=O)c1cc(Cl)c(N)cc1OC`, “inactive”.
As to `CCCCCC[C@@H]([C@@H](C)O)n1cnc2c(N)ncnc21`, the Potency entry is “inactive”.
Take `N=C(N)SCCc1cnc[nH]1`: the Potency entry was “inactive”.
For the molecule `CC1CNCCN1S(=O)(=O)c1cccc2cnccc12` (stereo not given), the Potency entry was “inactive”.
Still for that read-out and setting: in the case of `CCCCCCC(=O)OC1CC(C)(C)NC(C)(C)C1` it was “inactive”; in that of `CC[C@H](NC(=O)c1c(C)c(-c2ccccc2)nc2ccccc12)c1ccccc1`, “inactive”.
